Records with an inconclusive call do not appear. Entries that show only a call come without a potency. Activity calls are given as the source filed them. Calls come from the whole dose curve; as a rule, active = well fitted cell-killing curve with a large enough effect in the repeat runs; inconclusive = weak or mixed curves, or effect the other way; inactive = flat fitted curve, though single readings scatter.
Potency is the fitted concentration of half-maximal effect.

This assay in a line: qHTS assay to identify small molecule antagonists of the constitutive androstane receptor (CAR) signaling pathway - cell viability counter screen (AID 1224837). Note: nearly all actives have a fitted effect of over 45% in size. The note with it: HepG2-CYP2B6-hCAR viability, CellTiter-Fluor, 23 h, co-treated with 50 nM CITCO; series mostly up to 92.4 µM. The source says:
National Center for Advancing Translational Sciences [NCATS]
NIH Chemical Genomics Center [NCGC]
U.S. Environmental Protection Agency [EPA]
National Institutes of Environmental Health Sciences [NIEHS]
National Toxicology Program [NTP]
U.S. Food and Drug Administration [FDA]
The constitutive androstane receptor (CAR) is a nuclear receptor which regulates multiple drug metabolizing enzymes (DMEs) and transporters. Activating CAR will generally increase the transcription and subsequent translation of CYP2B6 and CYP3A4. These two DMEs represent about 50% of the drug metabolizing potential in the body. When CAR is deactivated, the metabolizing potential in the body will decrease, subsequently increasing the toxicity in the body or lowering the therapeutic potential of a pro-drug. Recently, there have also been studies performed indicating CARs role in energy metabolism and cancer therapy. Therefore, inhibiting CARs activity could have a potential effect on diabetes and cancer. Identifying environmental toxins and compounds which modulate CAR, through the use of the Tox21 10K compound collection, will be an important step in determining the toxicity and potential therapeutic effects these factors will have on the human body. To differentiate true CAR antagonists from cytotoxic substances, the assay is multiplexed with a cell viability assay.
Tox21 Assay Protocol Summary:
A double-stable (hCAR and CYP2B6-2.2kb) transfected cell line, derived from human hepatoma (HepG2) cells, was utilized for the duration of the quantitative high-throughput screens. The HepG2-CYP2B6-hCAR cells were dispensed at 2500 cells/4 uL/well in 1536-well white solid bottom plates using a Multidrop Combi. After the assay plates were incubated at 37 C/5% CO2 for 4 hrs, 23 nL of compounds at 15 concentrations (from 5-48 columns) or positive control (from 1 to 4 columns) were transferred to the assay plates using a Pintool station. One uL of CITCO (final concentration = 50 nM) was added, using a Flying Reagent Dispenser, inside each well. After a 23 hr incubation period at 37 C/5% CO2, 1 uL of CellTiter-Fluor reagent was added into each well of the assay plates using a Flying Reagent Dispenser. The fluorescence intensity in the plates was then measured using a ViewLux plate reader.
(In qHTS, concentration-response curves come from the screen itself.)
Consider `O=C(O)Cn1c(C(=O)Nc2nc(-c3ccccc3Cl)cs2)cc2ccccc21`, for which the Potency entry was “inactive”.

For `NCCCN(CCO)CCO`, the Potency result is “inactive”.

Consider `Cc1c(Cn2ccnc2)c2ccccc2n1CCC(=O)O`, for which the Potency entry was “inactive”.

Regarding `CCOc1ccc(NC(=O)CC(C)=O)cc1`, the Potency entry was “inactive”.

In the case of `C=CC[N+]1([C@H]2C[C@H]3[C@@H]4CC[C@H]5C[C@H](OC(C)=O)[C@@H](N6CCCCC6)C[C@]5(C)[C@H]4CC[C@]3(C)[C@H]2OC(=O)CC)CCCCC1`, the Potency entry is “inactive”.

For the molecule `O=CNc1ccccc1`, the Potency entry is “inactive”.

Take `CCCCCCOC(=O)CCC`: the Potency entry was “inactive”.

`SC1CCCC1`: the Potency entry is “inactive”.

For the molecule `CC(C)NCC(O)COc1ccc(CC(N)=O)cc1` (stereo not given), the Potency result was “inactive”.

For the molecule `C#CCOC(=O)[C@@H](C)Oc1ccc(Oc2ncc(Cl)cc2F)cc1`, the Potency entry was “inactive”.

Regarding `CCCCCOC(=O)c1ccc(O)cc1`, the Potency result was “inactive”.

As for `CN(C)C/C=C(/c1ccc(Br)cc1)c1cccnc1`, the Potency entry is “inactive”.

As to `CC(C)(Oc1ccc(Cl)cc1)C(=O)OCCCOC(=O)C(C)(C)Oc1ccc(Cl)cc1`, the Potency result was “inactive”.

In the case of `Cc1ccccn1`, the Potency entry was “inactive”.

Turning to `CCCCCC(CO)CCC` (stereo not given), the Potency result was “inactive”.

`Nc1nc(N)c2nc(CNc3ccc(C(=O)N[C@@H](CCC(=O)O)C(=O)O)cc3)cnc2n1`: the Potency result is “inactive”.

Consider `O=C(O)COC(=O)Cc1ccccc1Nc1c(Cl)cccc1Cl`, for which the Potency result is “inactive”.

Turning to `CC(C)CCCC(C)CCO` (stereo not given), the Potency entry is “inactive”.

With `Cc1ccc(C)o1`, the Potency entry was “inactive”.

On to `Cc1ccc(C(=O)C(C)CN2CCCCC2)cc1` (stereo not given), for which the Potency result is “inactive”.

On to `N#CCCNCCC#N`, for which the Potency entry is “inactive”.

Turning to `Cc1cc(C)c(S(=O)(=O)O)cc1N=Nc1cc(S(=O)(=O)O)c2ccccc2c1O`, the Potency was 61.1 µM (active).

For `OCCC1CCCCN1` (stereo not given), the Potency result was “inactive”.

In the case of `CC(=O)NCCCS(=O)(=O)O`, the Potency entry was “inactive”.

Turning to `COCCO`, the Potency result is “inactive”.

As for `CC[C@@H]1C[C@H](N(Cc2cc(C(F)(F)F)cc(C(F)(F)F)c2)C(C)=O)c2cc(C(F)(F)F)ccc2N1C(=O)OC(C)C`, the Potency entry is “inactive”.

As to `CC(=O)/C(C)=C/C1C(C)=CCCC1(C)C` (stereo not given), the Potency result was “inactive”.

Turning to `CCOC(=O)CC(C)C`, the Potency result is “inactive”.

With `CC(C)CC=O`, the Potency entry was “inactive”.

As to `CC(C)(C)c1ccc(OCC2CO2)cc1` (stereo not given), the Potency entry is “inactive”.

`CC(Cc1cccc(C(F)(F)F)c1)NCCOC(=O)c1ccccc1` (stereo not given): the Potency result is “inactive”.

For the molecule `CCC(=O)OC(C)(C)C1CC=C(C)CC1` (stereo not given), the Potency entry is “inactive”.

For `C=CC(C)(CCC=C(C)C)OC(=O)c1ccccc1` (stereo not given), the Potency result is “inactive”.

On to `O=C(Cl)c1c(Cl)cccc1Cl`, for which the Potency result was “inactive”.

For the molecule `COC(Cc1ccccc1)OC`, the Potency entry was “inactive”.

For `CNS(=O)(=O)Cc1ccc2[nH]cc(CCN(C)C)c2c1`, the Potency entry is “inactive”.

In the case of `CCCC(=O)OCC`, the Potency result is “inactive”.

For `Oc1ccc2c(c1)OCO2`, the Potency result is “inactive”.

As to `Cn1c(NCCN(CCO)CCCc2ccc([N+](=O)[O-])cc2)cc(=O)n(C)c1=O`, the Potency entry is “inactive”.

For the molecule `CCCCC(CC)COCCCN` (stereo not given), the Potency entry was “inactive”.

The values are drawn from PubChem BioAssay (Tox21).
